NPC1 prom act: NPC1 promoter activation. Huh7 NPC1 promoter luciferase reporter, 24 h. 320,000 tested, 2.4% active. AID 485313. Potency, µM (highest dose often 9.22 µM), inactives show at the highest dose activation, usual class: activators; further: % of control where 0% means no effect; nearly all actives have a fitted effect of over 60% in size
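Luminescence read-out of NPC1 promoter-driven luciferase in stably transfected Huh7 cells; compounds delivered in DMSO and left 24 h at 37C, 5% CO2, qHTS titration format.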
Rab9 prom act: Rab9 promoter activation | 320,000 tested, 2.8% active | Huh7 Rab9 promoter-luciferase reporter, luminescence, 24 h | Potency, µM (doses to about 9.22 µM), inactives show at the highest dose activation, negative = inhibition, usual class: activators; further: % of control where 0% means no effect; nearly all actives have a fitted effect of over 60% in size
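Measured in stably transfected Huh7 cells bearing a Rab9 promoter–luciferase construct: 24 h compound treatment at 37 °C, followed by luminescence detection.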
ELG1 genotox: induces genotoxicity in HEK293T cells with luciferase-tagged ELG1. 330,000 tested, 1.3% active. HEK293T ELG1-luciferase reporter, luminescence, 16 h. Potency, µM (top dose mostly 46 µM), inactives show at the highest dose activity change, positive = activation, most hits filed as activators; further: % of control where 0% means no effect; nearly all actives have a fitted effect of over 60% in size
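HEK293T cells expressing luciferase-tagged ELG1 were exposed to compound or DMSO vehicle for 16 hr at 37 °C and 5% CO2. Luciferase activity was then measured with ONE-Glo after 30 min at room temperature.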
KinaseGlo FLuc: counter-screen: inhibitors of Kinase-Glo firefly luciferase. Q27757. Kinase-Glo luciferase, ATP luminescence, 8 min. Potency, µM (titrated, usually from 38.3 µM), without a hit: top-dose activity change, negative = inhibition, actives largely listed as inhibitors. 200,000 tested, 0.28% active. AID 1379; further: on the % scale 0 is the no-effect control and ±100 the full control effect; nearly all actives have a fitted effect of over 60% in size
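Recombinant Kinase-Glo luciferase, 10 uM ATP (linear range), luciferin; imidazole pH 7.2 / KCl / MgCl2 / Tween / BSA buffer; 8 min RT; luminescence.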
SMN2 splice up: increases expression of the SMN2 splice variant | HEK293 SMN2-luciferase splicing reporter, luminescence, 30-36 h | Potency, µM (highest dose often 46.1 µM), inactives show at the top dose activity change, positive = activation, hits mostly activators | 210,000 tested, 2.8% active; further: % of control where 0% means no effect; nearly all actives have a fitted effect of over 55% in size
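HEK293 cells carry an SMN2 minigene-luciferase reporter in which exon 7 inclusion puts luciferase in frame. Cells were seeded at 2000 cells/well, attached for 10-12 hours, then exposed to compounds for 30-36 hours at 37C before ONE-Glo luminescence.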
FLuc modulator: inhibits or activates purified firefly luciferase, miR-21 counter-screen; P08659; purified FLuc, Km substrates, luminescence inhibition; Potency, µM (titrated, usually from 57.5 µM), inactives show top-dose activity change, negative = inhibition, actives largely listed as inhibitors; 360,000 tested, 6.9% active;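 further: plate controls were vehicle for no effect and reference inhibitor for full effect; nearly all actives have a fitted effect of over 55% in size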
Target sequence (P08659 whole entry, looked up): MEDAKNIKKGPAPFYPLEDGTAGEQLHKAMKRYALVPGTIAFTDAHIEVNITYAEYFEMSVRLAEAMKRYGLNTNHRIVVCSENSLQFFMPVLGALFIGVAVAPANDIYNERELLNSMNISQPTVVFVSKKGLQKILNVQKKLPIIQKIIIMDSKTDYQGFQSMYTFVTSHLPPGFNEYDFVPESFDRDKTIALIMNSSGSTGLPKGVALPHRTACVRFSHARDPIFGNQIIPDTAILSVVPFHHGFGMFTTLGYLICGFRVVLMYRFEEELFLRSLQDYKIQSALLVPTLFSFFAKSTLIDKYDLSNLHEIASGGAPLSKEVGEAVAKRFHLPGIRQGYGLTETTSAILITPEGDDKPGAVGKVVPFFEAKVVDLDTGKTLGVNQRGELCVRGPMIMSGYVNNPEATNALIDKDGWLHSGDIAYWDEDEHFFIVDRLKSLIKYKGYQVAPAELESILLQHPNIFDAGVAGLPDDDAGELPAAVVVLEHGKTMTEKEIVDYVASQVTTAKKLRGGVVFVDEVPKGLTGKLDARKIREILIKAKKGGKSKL
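Biochemical qHTS of compounds, final roughly 60 µM downward over six points, against 10 nM purified firefly luciferase using Km concentrations of substrates (10 uM D-luciferin, 10 uM ATP) in Tris acetate pH 7.5 buffer; luminescence output.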
Starred values were filed as active, the others as inactive. Sampled rows, rich in hits. Any-hit rate of the full collection: about 7.5%. The call rests on the fitted dose curve; in most records, active means well fitted curve in the direction sought with a large enough effect; inconclusive means small, poorly fitted or top-dose-only effect, or another doubt; inactive means no such curve, though single readings can be large; an effect the other way counts as inactive or inconclusive. Potency means the concentration at half of the fitted maximal effect.

Screening CCOc1ccc(C(=O)/C=C/Nc2ccc(S(=O)(=O)N=C(N)N)cc2)cc1 returned NPC1 prom act 7%, Rab9 prom act 0%, ELG1 genotox inconclusive, KinaseGlo FLuc -2%, SMN2 splice up 23% and FLuc modulator -6%.
`CC1(C)Cc2c(sc3nc(-c4cccs4)n(N)c(=O)c23)CO1` gave NPC1 prom act inconclusive, Rab9 prom act 2.8µM*, ELG1 genotox -15%, KinaseGlo FLuc -3%, SMN2 splice up -9% and FLuc modulator 6µM*.
Nc1cccc2c1C(=O)N(C(=O)/C=C/c1ccc(F)cc1)C2=O was read as NPC1 prom act -5%, Rab9 prom act -11%, ELG1 genotox 12%, KinaseGlo FLuc -2%, SMN2 splice up -3% and FLuc modulator 11µM*.
Screening COc1ccc2c(c1)CC/C2=N\OC(=O)c1ccccc1OC returned NPC1 prom act -4%, Rab9 prom act 22%, ELG1 genotox inconclusive, KinaseGlo FLuc -13%, SMN2 splice up -1% and FLuc modulator 3µM*.
For CCn1c(C(=O)OC)cc2c1ccn2-c1ccc(F)cc1 the results were NPC1 prom act inconclusive, Rab9 prom act inconclusive, ELG1 genotox 16µM*, KinaseGlo FLuc 1%, SMN2 splice up 16µM* and FLuc modulator 9.5µM*.
O=C(Oc1ccc(/C=N/O)cc1)c1ccccc1Cl was read as NPC1 prom act -2%, Rab9 prom act -1%, ELG1 genotox 13%, KinaseGlo FLuc -1%, SMN2 splice up 7% and FLuc modulator 9.5µM*.
O=S1(=O)CCOCCCN1Cc1ccccc1 was read as NPC1 prom act -1%, Rab9 prom act 0%, ELG1 genotox 2% and FLuc modulator 9%.
For COc1cccc(/C=C2\CCc3ccccc3C2=O)c1 the results were NPC1 prom act inconclusive, Rab9 prom act inconclusive, ELG1 genotox 2.6µM* and FLuc modulator 0.15µM*.
For O=C(O)CCN1C(=O)/C(=C\c2cccc(OCC(=O)Nc3ccc(Cl)cc3)c2)SC1=S the results were NPC1 prom act 27%, Rab9 prom act 29%, ELG1 genotox 2% and FLuc modulator 17µM*.
For CCc1ccc(CC2S/C(=C(\C#N)C(C)=O)NC2=O)cc1 (stereo not given) the results were NPC1 prom act 3%, Rab9 prom act -9%, ELG1 genotox -7%, KinaseGlo FLuc 1%, SMN2 splice up 11µM* and FLuc modulator inconclusive.
`CCOc1ccc(C(=O)/C=C/c2ccccc2C(F)(F)F)cc1` gave NPC1 prom act 14%, Rab9 prom act 10%, ELG1 genotox 1%, KinaseGlo FLuc 4%, SMN2 splice up -11% and FLuc modulator 5.4µM*.
CN(CCCNC(=O)CSc1cc(=O)n(C)c2cc(Cl)ccc12)Cc1ccccc1 was read as NPC1 prom act -5%, Rab9 prom act -6%, ELG1 genotox 5%, KinaseGlo FLuc -2%, SMN2 splice up -3% and FLuc modulator -5%.
CNc1cc([N+](=O)[O-])ccc1OCc1ccccc1 was read as NPC1 prom act 16%, Rab9 prom act 16%, ELG1 genotox 9% and FLuc modulator 19µM*.
O=C(c1cccs1)N1CCN(C(=O)c2cn(-c3ccccc3)nc2-c2ccccc2)CC1 was read as ELG1 genotox 0%.
For NC(=O)c1ccccc1NC(=O)/C=C/c1cccc(Cl)c1 the results were NPC1 prom act 3.2µM*, Rab9 prom act 2.2µM*, ELG1 genotox 7%, KinaseGlo FLuc -5%, SMN2 splice up 11µM* and FLuc modulator 6.7µM*.
O=C(NCCc1ccccn1)c1ccc(OC(F)F)cc1 was read as NPC1 prom act 1.4µM*, Rab9 prom act 0.79µM*, ELG1 genotox inconclusive, KinaseGlo FLuc -3%, SMN2 splice up 11µM* and FLuc modulator 11µM*.
For O=C(NCCCn1ccnc1)c1cc2ccccc2oc1=O the results were NPC1 prom act 1%, Rab9 prom act 10%, ELG1 genotox 2%, KinaseGlo FLuc -1%, SMN2 splice up 25% and FLuc modulator -9%.
Screening COc1cc(/C=C2/SC(=S)N(CC3CCCO3)C2=O)ccc1O (stereo not given) returned NPC1 prom act -1%, Rab9 prom act -3%, ELG1 genotox 16%, KinaseGlo FLuc -10%, SMN2 splice up 4% and FLuc modulator 11µM*.
Screening Cc1cc(C(=O)CSc2nnnn2-c2ccc(Cl)cc2)c(C)n1CC1CCCO1 (stereo not given) returned NPC1 prom act -3%, Rab9 prom act -2%, ELG1 genotox 13%, KinaseGlo FLuc 2%, SMN2 splice up -8% and FLuc modulator 6%.
COc1ccc(NC(=O)Nc2ccccc2C(=O)N2CCCC2)cc1 was read as NPC1 prom act 0%, Rab9 prom act 1%, ELG1 genotox 1%, KinaseGlo FLuc -6%, SMN2 splice up inconclusive and FLuc modulator inconclusive.
NC(=O)COC(=O)c1cc(=O)[nH]c2ccccc12 was read as NPC1 prom act -3%, Rab9 prom act 0%, ELG1 genotox 0% and FLuc modulator 1%.
`CC1=C2[C@H](/C=C(\C)C(=O)O)CC[C@@H](C)[C@H]2CC1` gave SMN2 splice up -1%.
Screening O=S(=O)(c1cccc2nonc12)N1CCN(c2ccc(F)cc2)CC1 returned NPC1 prom act -1%, Rab9 prom act -8%, ELG1 genotox 6%, KinaseGlo FLuc -1% and FLuc modulator 27µM*.
For COc1cc(OC)cc(C(=O)NC2CC(C)(C)NC(C)(C)C2)c1 the results were NPC1 prom act 11%, Rab9 prom act 8%, ELG1 genotox -2% and FLuc modulator -6%.
CC(=O)Nc1ccc(S(=O)(=O)NC(C)C(=O)NCC(c2ccco2)N2CCCCC2)cc1 (stereo not given) was read as NPC1 prom act 0%, Rab9 prom act -4%, ELG1 genotox 2% and FLuc modulator 6%.
For Cc1ccsc1/C=N/NC(=O)c1c[nH]c2ccccc12 the results were NPC1 prom act 4.5µM*, Rab9 prom act 2.5µM*, ELG1 genotox inconclusive, KinaseGlo FLuc -3%, SMN2 splice up inconclusive and FLuc modulator 12µM*.
Cc1onc(-c2ccccc2)c1-c1nnc(CN2CCN(S(=O)(=O)c3ccccc3)CC2)o1 was read as NPC1 prom act -1%, Rab9 prom act -9%, ELG1 genotox -6% and FLuc modulator 3%.
`CN1C(=O)C2(c3ccccc31)N(c1ccc(Br)cc1)C(=O)CS2(=O)=O` (stereo not given) gave FLuc modulator 3%.

Source: PubChem (National Center for Advancing Translational Sciences (NCATS))
